Source: PubChem BioAssay (NCATS)
Records with an inconclusive call do not appear. Activity calls are given as the source filed them. The call rests on the fitted dose curve; in most records, active means well fitted curve in the direction sought with a large enough effect; inconclusive means small, poorly fitted or top-dose-only effect, or another doubt; inactive means no such curve, though single readings can be large; an effect the other way counts as inactive or inconclusive.

Assays:
[1] = qHTS for inhibitors of adenylyl cyclases using a fission yeast platform: a pilot screen against the NCATS LOPAC library (AID 1347410)
Outline: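 S. pombe CHP2027 (AC9-GNAS-PDE4D2) carrying PKA-repressed fbp1-GFP, incubated 18 h at 30C in EMM with LOPAC compounds at up to 57 uM. GFP gain-of-signal read by laser scanning cytometry; DMSO negative control.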

[2] = Validation qHTS assay for inhibitors of Activation Induced Cytidine Deaminase (AID): UDG Counterscreen signal (AID 1347427)
Outline: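 Counterscreen read of UDG activity (2 U/mL, 4/3x) in the FRET deamination format with AID (1 uM, 4/3x), DJC20/DJC23 substrates (250 nM, 4x), 4 h at room temperature. NaOH stop, fluorescence at 560 ex/665 em.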

[3] = target: Single-stranded DNA cytosine deaminase (Homo sapiens) (UniProt Q9GZX7); assay: Validation qHTS assay for inhibitors of Activation Induced Cytidine Deaminase (AID): AID signal (AID 1347429)
Sequence of Single-stranded DNA cytosine deaminase (Homo sapiens) (Q9GZX7 whole entry, looked up): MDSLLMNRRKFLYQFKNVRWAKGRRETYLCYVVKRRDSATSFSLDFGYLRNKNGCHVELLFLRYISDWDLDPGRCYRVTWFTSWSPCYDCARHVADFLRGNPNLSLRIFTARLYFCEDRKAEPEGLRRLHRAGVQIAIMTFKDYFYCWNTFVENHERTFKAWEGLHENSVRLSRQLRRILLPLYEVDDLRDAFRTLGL
Outline: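 In this coupled qHTS, AID deaminates a FRET-labelled ssDNA substrate in the presence of UDG over 4 hr at room temperature. Compounds span up to 114 uM final.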

[4] = Primary qHTS for inhibitors of La Crosse Virus (LACV) - induced cell death in SH-SY5Y cells (AID 1508616);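 further: top concentration of the series differs between compounds; higher means more rescue of cells from virus-induced death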
Outline: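 Readout was luminescence from ATPLite 1step added after a 6-day LACV infection (0.01 MOI) of SH-SY5Y cells that had received pin-transferred compound 24 hr after seeding.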

Measured: Potency

NS(=O)(=O)c1cccc2c1c([N+](=O)[O-])cc1nc(O)c(O)nc12
inactive: [1] | [2] | [3] | [4]

C#CCn1c(=O)c2c(ncn2C)n(C)c1=O
inactive: [1] | [2] | [3] | [4]

OC[C@H]1O[C@@H](n2cnc3cncnc32)[C@H](O)[C@@H]1O
inactive: [1] | [2] | [3] | [4]

O=c1[nH]c2ccccc2c2ccccc12
inactive: [1] | [2] | [3] | [4]

CC(C)NC[C@H](O)COc1ccc(CC(N)=O)cc1
inactive: [1] | [2] | [3] | [4]

O=C(O)[C@H]1NCCC[C@H]1C(=O)O
inactive: [1] | [2] | [3] | [4]

O=C(O)C1=CCCNC1
inactive: [1] | [2] | [3] | [4]

CC(C)(CO)Cc1cc(C(C)(C)C)c(O)c(C(C)(C)C)c1
inactive: [1] | [2] | [3] | [4]
